# From PubChem BioAssay (EPA / NIEHS)
# Results filed as inconclusive are left out. The source made the active and inactive calls. The calls were made as follows, unless noted: active = hit-call score of the fitted dose curve at least 0.9, where 1 is the maximum; inconclusive = response in the unintended direction; inactive = score below 0.9.
# Key:
# [1] = ATG_TAL_CIS: Attagene CIS-FACTORIAL HepG2 Assay for human TAL Basal Promoter (AID 2282966; active = hit-call score of the fitted dose curve at least 0.9, where 1 is the maximum; inactive = score below 0.9;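 also: background control endpoint measuring basal TAL promoter reporter mRNA not a specific factor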); details: HepG2 Attagene cis-factorial TAL promoter reporter; actives raise or lower the signal
# Outline: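 After 24 hours of chemical exposure, transfected HepG2 cells yielded RNA that was converted to 6-FAM-labelled, HpaI-digested reporter fragments for capillary electrophoresis. Values derive from bidirectional fitting against DMSO controls.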
# [2] = ATG_TGFb_CIS: Attagene CIS-FACTORIAL HepG2 Assay for human Transforming Growth Factor (TGF) (AID 2282967; active = hit-call score of the fitted dose curve at least 0.9, where 1 is the maximum; inactive = score below 0.9); details: HepG2 Attagene CIS TGFb reporter, mRNA transcription; actives raise or lower the signal
# Outline: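 Multiplexed cis-reporter HepG2 system, 24 h treatment; mRNA induction read by fluorescence after RT-PCR and CE; DMSO negative control, bidirectional curve fitting.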
# [3] = target: Steroid hormone receptor ERR1 (Homo sapiens) (UniProt P11474); assay: ATG_ERRa_TRANS: Attagene TRANS-FACTORIAL HepG2 Assay for human Estrogen-Related Receptor alpha (ERRa) (AID 2282971); details: HepG2 Attagene TRANS reporter, ERRa transactivation
# Outline: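 Reporter transcript induction was quantified by RT-PCR and capillary electrophoresis of FAM-labelled, HpaI-cut products after 24 h treatment of HepG2 cells carrying transiently transfected GAL4-UAS reporter units and an exogenous ERRa-Gal4 fusion; activity scored as increase over DMSO.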
# [4] = target: X-box-binding protein 1 (Homo sapiens) (UniProt P17861); assay: ATG_Xbp1_CIS: Attagene CIS-FACTORIAL HepG2 Assay for human X-box Binding Protein 1 (XBP1) (AID 2282972; active = hit-call score of the fitted dose curve at least 0.9, where 1 is the maximum; inactive = score below 0.9); details: HepG2 XBP1 cis-element reporter, Attagene multiplex; actives raise or lower the signal
# Outline: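 Human hepatoma HepG2, cis-element reporter system, 24 h treatment; mRNA quantified by RT-PCR/CE fluorescence; fit relative to DMSO.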
# [5] = ATG_GAL4_TRANS: Attagene TRANS-FACTORIAL HepG2 Assay for GAL4 (Internal Marker) (AID 2282976); details: HepG2 Attagene TRANS GAL4 internal marker reporter
# Outline: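 First, HepG2 cells were transfected with reporter units under GAL4-UAS control. Next, they were treated with chemical for 24 h. Finally, RNA was reverse-transcribed, PCR-amplified, FAM-labelled and resolved by capillary electrophoresis, with induction scored against DMSO.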
# [6] = target: Glucocorticoid receptor (Homo sapiens) (UniProt P04150); assay: ATG_GR_TRANS: Attagene TRANS-FACTORIAL HepG2 Assay for human Glucocorticoid Receptor (GR) (AID 2282978); details: HepG2 Attagene TRANS GR reporter, mRNA transcription;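 also: activators score as hits since higher reporter transcript over DMSO is fitted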
# Outline: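 Multiplexed TRANS reporter system, HepG2; 24 h exposure; RNA → oligo(dT) RT → reporter-specific PCR → 6-FAM primer extension → HpaI cut → CE fluorescence. Gain-of-signal vs DMSO.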
# [7] = target: Hepatocyte nuclear factor 4-alpha (Homo sapiens) (UniProt P41235); assay: ATG_HNF4a_TRANS: Attagene TRANS-FACTORIAL HepG2 Assay for human Hepatocyte Nuclear Factor 4 alpha (HNF4a) (AID 2282982); details: HepG2 HNF4a transactivation reporter, mRNA readout
# Outline: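 Endpoint reflects transcriptional activation of a GAL4-UAS reporter by an HNF4a-GAL4 chimera in transfected HepG2 cells, 24 h post-dosing. Fluorescence from RT-PCR products separated by capillary electrophoresis; DMSO baseline.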
# [8] = ATG_M_06_TRANS: Attagene TRANS-FACTORIAL HepG2 Assay for M06 Transcription Factor (Internal Marker) (AID 2282983); details: HepG2 Attagene TRANS M06 internal marker reporter
# Outline: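 Background control endpoint: reporter mRNA from transiently transfected HepG2 after 24 h dosing, detected by RT-PCR with capillary electrophoresis fluorescence. Analysed for gain versus DMSO.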
# [9] = target: Nuclear receptor subfamily 4 group A member 2 (Homo sapiens) (UniProt P43354); assay: ATG_NURR1_TRANS: Attagene TRANS-FACTORIAL HepG2 Assay for human Nuclear Receptor Related Protein 1 (NURR1) (AID 2282985); details: HepG2 Attagene TRANS reporter, mRNA readout
# Outline: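 Endpoint: reporter mRNA increase relative to DMSO. HepG2 cells transfected with reporter units, treated 24 h; RNA processed by RT-PCR, labelling, HpaI digestion and capillary electrophoresis.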
# [10] = target: Nuclear respiratory factor 1 (Homo sapiens) (UniProt Q16656); assay: ATG_NRF1_CIS: Attagene CIS-FACTORIAL HepG2 Assay for human Nuclear Respiratory Factor 1 (NRF1) Orphan Gene (AID 2282987; active = hit-call score of the fitted dose curve at least 0.9, where 1 is the maximum; inactive = score below 0.9); details: HepG2 NRF1 cis-element reporter, Attagene multiplex; actives raise or lower the signal
# Outline: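 Human hepatoma HepG2 cells carrying transfected promoter-regulated reporter units were incubated with test chemicals for 24 h. Reporter transcripts were measured by RT-PCR plus capillary electrophoresis, and endpoints derived by bidirectional fitting with DMSO as baseline.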
# [11] = target: Nuclear receptor subfamily 1 group I member 3 (Homo sapiens) (UniProt Q14994); assay: ATG_CAR_TRANS: Attagene TRANS-FACTORIAL HepG2 Assay for human Constitutive Androstane Receptor (CAR) (AID 2282969); details: HepG2 Attagene TRANS-FACTORIAL CAR reporter;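 also: activators raise reporter mRNA above DMSO so AC50 marks induction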
# Outline: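 Transiently transfected HepG2, multiplex TRANS reporters (CAR-Gal4 chimera driving GAL4-UAS reporter). 24 h dosing. Readout: reporter transcript by RT-PCR + capillary electrophoresis, fluorescence intensity; positive direction vs DMSO.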
# [12] = target: Estrogen receptor (Homo sapiens) (UniProt P03372); assay: ATG_ERa_TRANS: Attagene TRANS-FACTORIAL HepG2 Assay for human Estrogen Receptor alpha (ERa) (AID 2282970); details: HepG2 Attagene TRANS ERa GAL4 reporter, mRNA
# Outline: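 Liver-derived HepG2 cells expressing chimeric nuclear receptor-Gal4 proteins from transient transfection were exposed for 24 hours. Gain of reporter mRNA signal versus DMSO, read by capillary electrophoresis of FAM-labelled PCR products, was recorded.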
# [13] = target: Oxysterols receptor LXR-alpha (Homo sapiens) (UniProt Q13133); assay: ATG_LXRa_TRANS: Attagene TRANS-FACTORIAL HepG2 Assay for human Liver X Receptor alpha (LXRa) (AID 2282980); details: HepG2 Attagene TRANS reporter, LXRa transactivation
# Outline: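 Transfect HepG2 with GAL4-UAS multiplex reporter constructs (TRANS format, chimeric receptor-GAL4); treat 24 h; extract RNA, reverse-transcribe, PCR-amplify, FAM-label, HpaI-digest; resolve fragments by capillary electrophoresis. Upward response vs DMSO.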
# [14] = target: Oxysterols receptor LXR-beta (Homo sapiens) (UniProt P55055); assay: ATG_LXRb_TRANS: Attagene TRANS-FACTORIAL HepG2 Assay for human Liver X Receptor beta (LXRb) (AID 2282981); details: HepG2 Attagene TRANS GAL4-LXRb reporter, mRNA
# Outline: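 Multiplexed reporter assay, HepG2, 24 h dosing. Fluorescence of labelled RT-PCR products after capillary electrophoresis gives transcript level; positive fitting direction relative to DMSO.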
# [15] = target: Transcriptional activator Myb (Homo sapiens) (UniProt P10242); assay: ATG_Myb_CIS: Attagene CIS-FACTORIAL HepG2 Assay for human Myeloblastosis (Myb) Proto-Oncogene Transcription Factor (AID 2282986; active = hit-call score of the fitted dose curve at least 0.9, where 1 is the maximum; inactive = score below 0.9); details: HepG2 Attagene CIS-FACTORIAL Myb reporter transcription; actives raise or lower the signal
# Outline: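 Endogenous transcription factor activity at a Myb-responsive cis element is reported in human liver HepG2 cells after 24 h chemical treatment. Reporter mRNA is detected by RT-PCR and capillary electrophoresis fluorescence, with DMSO as baseline.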
# [16] = ATG_M_32_TRANS: Attagene TRANS-FACTORIAL HepG2 Assay for M32 Transcription Factor (Internal Marker) (AID 2282984); details: HepG2 Attagene TRANS M32 internal marker reporter;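 also: transcript level of a background control reporter unit measured by RT-PCR and capillary electrophoresis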
# Outline: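 Internal-marker readout from a multiplexed transcription reporter panel. HepG2 cells were transfected with GAL4-UAS reporter units, treated 24 hours, and reporter transcript levels determined by fluorescence after RT-PCR and capillary separation.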
# [17] = target: Bile acid receptor (Homo sapiens) (UniProt Q96RI1); assay: ATG_FXR_TRANS: Attagene TRANS-FACTORIAL HepG2 Assay for Farnesoid X Receptor (FXR) (AID 2282979); details: HepG2 Attagene TRANS FXR-GAL4 reporter transcription;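 also: hits raise reporter mRNA above DMSO so AC50 marks FXR activation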
# Outline: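 Transient transfection of HepG2 with multiplexed GAL4-UAS reporter units; exogenous FXR-GAL4 chimera. Dose 24 h → TriZol RNA → oligo(dT) RT → PCR, 6-FAM primer extension, HpaI cut → CE. Gain vs DMSO.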
# [18] = ATG_M_19_TRANS: Attagene TRANS-FACTORIAL HepG2 Assay for M19 Transcription Factor (Internal Marker) (AID 2282974); details: HepG2 Attagene TRANS-FACTORIAL M19 internal marker reporter
# Outline: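 After transfection of HepG2 with GAL4-UAS-driven reporter constructs, cells are dosed for 24 h. Total RNA is reverse-transcribed, reporter sequences PCR-amplified and labelled, then HpaI-digested and sized by capillary electrophoresis.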
# [19] = ATG_VDRE_CIS: Attagene CIS-FACTORIAL HepG2 Assay for human Vitamin D Receptor Element (VDRE) (AID 2282968; active = hit-call score of the fitted dose curve at least 0.9, where 1 is the maximum; inactive = score below 0.9); details: HepG2 VDRE cis-reporter transcription, actives raise or lower the signal
# Outline: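 Compounds were applied for 24 h to HepG2 cells transfected with promoter-regulated reporter units. Total RNA was reverse-transcribed, and reporter amplicons were fluorescently labelled and sized by capillary electrophoresis.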
# Sequence of Nuclear respiratory factor 1 (Homo sapiens) (Q16656 whole entry, looked up): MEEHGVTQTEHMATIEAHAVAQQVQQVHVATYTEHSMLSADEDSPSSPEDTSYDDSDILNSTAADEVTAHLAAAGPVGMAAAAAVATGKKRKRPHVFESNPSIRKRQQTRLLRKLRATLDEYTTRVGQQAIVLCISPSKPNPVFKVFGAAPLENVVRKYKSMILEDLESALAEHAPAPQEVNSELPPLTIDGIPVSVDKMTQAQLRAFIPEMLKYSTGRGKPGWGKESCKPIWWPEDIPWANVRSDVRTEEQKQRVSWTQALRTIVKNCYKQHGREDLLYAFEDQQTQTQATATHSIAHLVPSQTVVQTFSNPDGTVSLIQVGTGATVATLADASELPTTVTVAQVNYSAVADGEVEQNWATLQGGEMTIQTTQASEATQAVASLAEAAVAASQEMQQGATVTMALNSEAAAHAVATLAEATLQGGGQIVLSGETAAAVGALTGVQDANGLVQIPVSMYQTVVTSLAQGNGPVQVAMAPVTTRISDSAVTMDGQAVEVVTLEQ
# Sequence of Nuclear receptor subfamily 4 group A member 2 (Homo sapiens) (P43354 whole entry, looked up): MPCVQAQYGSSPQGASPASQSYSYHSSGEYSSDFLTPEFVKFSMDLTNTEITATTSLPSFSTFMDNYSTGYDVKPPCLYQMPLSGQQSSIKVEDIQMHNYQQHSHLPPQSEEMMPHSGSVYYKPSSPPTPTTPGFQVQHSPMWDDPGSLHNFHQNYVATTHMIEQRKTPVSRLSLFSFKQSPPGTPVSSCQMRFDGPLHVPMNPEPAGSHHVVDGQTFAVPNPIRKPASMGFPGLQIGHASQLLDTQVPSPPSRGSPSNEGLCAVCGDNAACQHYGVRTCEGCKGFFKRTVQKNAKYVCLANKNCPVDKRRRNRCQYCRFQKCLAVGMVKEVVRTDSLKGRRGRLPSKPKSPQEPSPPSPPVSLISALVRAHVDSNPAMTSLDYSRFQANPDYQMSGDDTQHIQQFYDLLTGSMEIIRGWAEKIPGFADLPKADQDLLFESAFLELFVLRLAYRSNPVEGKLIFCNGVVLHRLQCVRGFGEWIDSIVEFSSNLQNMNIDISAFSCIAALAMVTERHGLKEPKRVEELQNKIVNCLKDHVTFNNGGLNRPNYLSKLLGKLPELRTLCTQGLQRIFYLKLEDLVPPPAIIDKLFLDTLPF
# Sequence of Hepatocyte nuclear factor 4-alpha (Homo sapiens) (P41235 whole entry, looked up, the tested form may be a part): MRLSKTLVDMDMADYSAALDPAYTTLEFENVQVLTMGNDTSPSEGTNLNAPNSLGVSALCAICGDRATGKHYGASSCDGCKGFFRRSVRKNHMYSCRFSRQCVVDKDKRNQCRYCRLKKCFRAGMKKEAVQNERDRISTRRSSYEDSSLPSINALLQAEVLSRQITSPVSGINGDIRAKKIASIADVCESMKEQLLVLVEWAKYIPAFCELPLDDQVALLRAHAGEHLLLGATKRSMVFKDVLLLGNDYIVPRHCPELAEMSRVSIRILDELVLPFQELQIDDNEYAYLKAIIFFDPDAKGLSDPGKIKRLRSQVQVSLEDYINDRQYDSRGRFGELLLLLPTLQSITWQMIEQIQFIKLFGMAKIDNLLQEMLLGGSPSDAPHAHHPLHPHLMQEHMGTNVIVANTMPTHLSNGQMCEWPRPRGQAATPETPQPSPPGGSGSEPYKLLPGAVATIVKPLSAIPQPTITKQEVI
# Sequence of Oxysterols receptor LXR-beta (Homo sapiens) (P55055 whole entry, looked up, the tested form may be a part): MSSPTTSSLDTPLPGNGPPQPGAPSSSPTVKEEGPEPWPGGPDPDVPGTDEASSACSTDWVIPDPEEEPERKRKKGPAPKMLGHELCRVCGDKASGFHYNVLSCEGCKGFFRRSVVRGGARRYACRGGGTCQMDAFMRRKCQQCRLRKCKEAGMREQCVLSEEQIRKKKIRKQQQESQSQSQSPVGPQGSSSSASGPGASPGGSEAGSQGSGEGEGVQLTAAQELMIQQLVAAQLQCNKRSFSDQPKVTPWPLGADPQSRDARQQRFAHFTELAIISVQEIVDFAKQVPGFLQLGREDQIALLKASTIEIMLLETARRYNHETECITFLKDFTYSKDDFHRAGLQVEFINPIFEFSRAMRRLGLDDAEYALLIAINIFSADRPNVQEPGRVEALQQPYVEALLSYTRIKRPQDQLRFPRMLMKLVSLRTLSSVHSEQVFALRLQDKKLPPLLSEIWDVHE
# Sequence of Glucocorticoid receptor (Homo sapiens) (P04150 whole entry, looked up): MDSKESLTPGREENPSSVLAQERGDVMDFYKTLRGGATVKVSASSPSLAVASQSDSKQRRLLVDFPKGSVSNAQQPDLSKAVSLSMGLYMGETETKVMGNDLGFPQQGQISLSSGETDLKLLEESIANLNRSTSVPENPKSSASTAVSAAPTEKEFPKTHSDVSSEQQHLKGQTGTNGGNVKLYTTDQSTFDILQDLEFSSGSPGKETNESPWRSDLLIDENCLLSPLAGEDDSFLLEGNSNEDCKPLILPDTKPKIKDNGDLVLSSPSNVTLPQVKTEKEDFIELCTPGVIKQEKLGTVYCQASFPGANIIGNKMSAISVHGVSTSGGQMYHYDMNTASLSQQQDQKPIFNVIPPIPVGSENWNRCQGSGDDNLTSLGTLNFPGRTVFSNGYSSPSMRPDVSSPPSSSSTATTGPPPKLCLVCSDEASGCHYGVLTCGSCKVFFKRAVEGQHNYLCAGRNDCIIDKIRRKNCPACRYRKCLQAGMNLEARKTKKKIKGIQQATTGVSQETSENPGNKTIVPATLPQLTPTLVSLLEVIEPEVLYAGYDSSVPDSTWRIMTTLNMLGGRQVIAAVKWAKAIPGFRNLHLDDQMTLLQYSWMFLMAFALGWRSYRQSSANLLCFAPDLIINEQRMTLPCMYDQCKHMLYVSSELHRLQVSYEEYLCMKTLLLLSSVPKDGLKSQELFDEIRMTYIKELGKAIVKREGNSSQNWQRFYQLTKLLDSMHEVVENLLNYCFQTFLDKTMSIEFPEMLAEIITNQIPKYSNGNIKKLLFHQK
# Sequence of Estrogen receptor (Homo sapiens) (P03372 whole entry, looked up, the tested form may be a part): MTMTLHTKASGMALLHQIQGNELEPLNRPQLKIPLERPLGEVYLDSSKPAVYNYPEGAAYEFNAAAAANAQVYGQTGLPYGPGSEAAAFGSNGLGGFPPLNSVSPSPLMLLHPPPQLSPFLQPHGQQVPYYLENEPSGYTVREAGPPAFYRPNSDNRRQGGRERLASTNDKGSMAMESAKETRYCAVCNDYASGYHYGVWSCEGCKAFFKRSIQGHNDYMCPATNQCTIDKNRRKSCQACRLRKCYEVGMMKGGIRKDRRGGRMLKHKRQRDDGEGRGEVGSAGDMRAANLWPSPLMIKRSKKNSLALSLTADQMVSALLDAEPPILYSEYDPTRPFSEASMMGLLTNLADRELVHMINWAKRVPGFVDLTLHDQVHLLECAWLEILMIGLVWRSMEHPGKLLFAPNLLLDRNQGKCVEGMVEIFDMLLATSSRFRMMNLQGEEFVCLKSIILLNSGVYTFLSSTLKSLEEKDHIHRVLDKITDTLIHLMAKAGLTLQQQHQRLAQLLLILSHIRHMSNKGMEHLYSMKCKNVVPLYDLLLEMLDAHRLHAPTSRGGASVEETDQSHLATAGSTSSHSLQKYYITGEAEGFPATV
# Sequence of Nuclear receptor subfamily 1 group I member 3 (Homo sapiens) (Q14994 whole entry, looked up, the tested form may be a part): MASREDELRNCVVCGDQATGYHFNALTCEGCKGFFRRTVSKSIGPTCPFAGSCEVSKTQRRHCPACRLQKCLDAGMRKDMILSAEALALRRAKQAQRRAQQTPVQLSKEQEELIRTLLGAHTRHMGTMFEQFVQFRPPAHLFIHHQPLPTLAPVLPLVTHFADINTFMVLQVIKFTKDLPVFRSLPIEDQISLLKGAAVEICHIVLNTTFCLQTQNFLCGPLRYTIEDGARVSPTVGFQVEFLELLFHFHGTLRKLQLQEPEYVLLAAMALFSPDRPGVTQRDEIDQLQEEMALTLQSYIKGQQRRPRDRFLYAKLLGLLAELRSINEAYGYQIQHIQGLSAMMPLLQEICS
# Sequence of Steroid hormone receptor ERR1 (Homo sapiens) (P11474 whole entry, looked up, the tested form may be a part): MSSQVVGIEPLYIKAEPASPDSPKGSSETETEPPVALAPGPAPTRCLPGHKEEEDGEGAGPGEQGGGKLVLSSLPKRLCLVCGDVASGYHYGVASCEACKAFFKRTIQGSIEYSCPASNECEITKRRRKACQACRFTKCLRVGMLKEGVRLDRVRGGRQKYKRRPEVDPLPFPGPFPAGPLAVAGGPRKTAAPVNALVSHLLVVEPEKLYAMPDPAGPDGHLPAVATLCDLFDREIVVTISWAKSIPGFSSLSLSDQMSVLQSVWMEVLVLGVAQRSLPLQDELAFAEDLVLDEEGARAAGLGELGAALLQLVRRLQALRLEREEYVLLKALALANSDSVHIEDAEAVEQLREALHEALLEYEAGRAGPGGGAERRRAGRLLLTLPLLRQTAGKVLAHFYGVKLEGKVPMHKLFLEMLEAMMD
# Sequence of Bile acid receptor (Homo sapiens) (Q96RI1 whole entry, looked up, the tested form may be a part): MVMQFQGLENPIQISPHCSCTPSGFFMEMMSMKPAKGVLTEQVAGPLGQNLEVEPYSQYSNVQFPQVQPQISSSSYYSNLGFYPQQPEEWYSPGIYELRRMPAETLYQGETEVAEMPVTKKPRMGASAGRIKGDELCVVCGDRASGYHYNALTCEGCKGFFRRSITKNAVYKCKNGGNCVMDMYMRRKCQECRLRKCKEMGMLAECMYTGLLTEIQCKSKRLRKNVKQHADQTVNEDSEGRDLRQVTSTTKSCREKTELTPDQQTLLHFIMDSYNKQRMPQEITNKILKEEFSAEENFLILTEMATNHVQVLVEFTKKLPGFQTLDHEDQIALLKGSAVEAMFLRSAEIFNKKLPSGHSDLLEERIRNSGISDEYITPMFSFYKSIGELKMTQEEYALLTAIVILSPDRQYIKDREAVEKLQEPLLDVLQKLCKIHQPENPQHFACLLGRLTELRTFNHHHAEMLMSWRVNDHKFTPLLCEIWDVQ
# Sequence of X-box-binding protein 1 (Homo sapiens) (P17861 whole entry, looked up): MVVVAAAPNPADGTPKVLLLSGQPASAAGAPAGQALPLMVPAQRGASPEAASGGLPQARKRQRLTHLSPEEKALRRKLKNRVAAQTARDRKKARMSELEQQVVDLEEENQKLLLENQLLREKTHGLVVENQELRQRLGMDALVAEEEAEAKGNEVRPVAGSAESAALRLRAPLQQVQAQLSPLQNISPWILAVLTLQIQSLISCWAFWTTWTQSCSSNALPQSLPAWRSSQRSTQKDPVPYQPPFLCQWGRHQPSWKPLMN
smiles,measurement,setting,value
SCCc1cnccn1,AC50,[1],100 µM (active)
same,outcome,[2],inactive
same,outcome,[3],inactive
same,outcome,[4],inactive
same,outcome,[5],inactive
same,outcome,[6],inactive
same,outcome,[7],inactive
same,outcome,[8],inactive
same,outcome,[9],inactive
same,outcome,[10],inactive
COc1cc(NC(=O)CC(C)=O)c(OC)cc1Cl,outcome,[1],inactive
same,outcome,[2],inactive
same,outcome,[11],inactive
same,outcome,[12],inactive
same,outcome,[3],inactive
same,outcome,[4],inactive
same,outcome,[5],inactive
same,outcome,[6],inactive
same,outcome,[13],inactive
same,outcome,[14],inactive
same,outcome,[9],inactive
same,outcome,[15],inactive
same,outcome,[10],inactive
O=C(c1ccc(O)cc1)c1ccc(O)cc1O,outcome,[1],inactive
same,outcome,[2],inactive
same,outcome,[11],inactive
same,AC50,[12],1.03 µM (active)
same,outcome,[4],inactive
same,outcome,[5],inactive
same,outcome,[6],inactive
same,outcome,[8],inactive
same,outcome,[16],inactive
same,outcome,[9],inactive
same,outcome,[15],inactive
same,outcome,[10],inactive
CCCCCCCC/C=C\CCCCCCCC(=O)O,outcome,[1],inactive
same,outcome,[2],inactive
same,outcome,[12],inactive
same,outcome,[4],inactive
same,outcome,[5],inactive
same,outcome,[6],inactive
same,outcome,[17],inactive
same,outcome,[14],inactive
same,outcome,[8],inactive
same,outcome,[16],inactive
same,outcome,[9],inactive
same,outcome,[15],inactive
same,outcome,[10],inactive
C=C1[C@H]2CC[C@@H]3[C@H]2C(C)(C)CCC[C@]13C,outcome,[1],inactive
same,outcome,[2],inactive
same,outcome,[11],inactive
same,AC50,[12],18.9 µM (active)
same,outcome,[4],inactive
same,outcome,[18],inactive
same,outcome,[6],inactive
same,outcome,[17],inactive
same,outcome,[7],inactive
same,outcome,[8],inactive
same,outcome,[9],inactive
same,outcome,[15],inactive
same,outcome,[10],inactive
O=C(Cl)c1cc(C(=O)Cl)cc(C(=O)Cl)c1,outcome,[1],inactive
same,AC50,[2],132 µM (active)
same,AC50,[19],46 µM (active)
same,outcome,[4],inactive
same,outcome,[17],inactive
same,outcome,[8],inactive
same,outcome,[16],inactive
same,outcome,[15],inactive
same,outcome,[10],inactive
C[C@]12CCC(=O)C=C1CC[C@@H]1[C@@H]2C(=O)C[C@@]2(C)[C@H]1CC[C@]2(O)C(=O)CO,outcome,[1],inactive
same,outcome,[2],inactive
same,outcome,[12],inactive
same,outcome,[4],inactive
same,outcome,[5],inactive
same,outcome,[6],inactive
same,outcome,[13],inactive
same,outcome,[14],inactive
same,outcome,[7],inactive
same,outcome,[8],inactive
same,outcome,[10],inactive
c1ccc2c(c1)ccc1cc3c(ccc4ccccc43)cc12,outcome,[1],inactive
same,outcome,[2],inactive
same,outcome,[12],inactive
same,outcome,[4],inactive
same,outcome,[18],inactive
same,outcome,[5],inactive
same,outcome,[6],inactive
same,outcome,[17],inactive
same,outcome,[14],inactive
same,outcome,[7],inactive
same,outcome,[16],inactive
same,outcome,[9],inactive
same,outcome,[15],inactive
same,outcome,[10],inactive
CCCCCCCCCCCCCCCC[n+]1ccccc1,outcome,[1],inactive
same,AC50,[2],45.8 µM (active)
same,AC50,[19],3.87 µM (active)
same,outcome,[4],inactive
same,outcome,[14],inactive
same,outcome,[8],inactive
same,outcome,[16],inactive
same,outcome,[15],inactive
same,AC50,[10],14.7 µM (active)
O=C1CCCCCCCCCCCCCCCO1,outcome,[1],inactive
same,outcome,[2],inactive
same,outcome,[11],inactive
same,outcome,[12],inactive
same,outcome,[3],inactive
same,outcome,[4],inactive
same,outcome,[6],inactive
same,outcome,[17],inactive
same,outcome,[14],inactive
same,outcome,[8],inactive
same,outcome,[16],inactive
same,outcome,[9],inactive
same,outcome,[15],inactive
same,outcome,[10],inactive
